# According to PubChem BioAssay AID624396 (The Scripps Research Institute Molecular Screening Center, 2012):
# The source made the active and inactive calls.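 How the source made its calls: active means over 15% of cells apoptotic at 25 µM, or half-maximal dose of 10 µM or lower; inactive means the rest.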
# System: DHL-10
# Test: apoptosis induction in cancer cell lines, late-stage follow-up, mechanism study for MCL1-BIM inhibitor project, imaging, DAPI staining, cell line panel, probe (AID 624396)
# Conditions: DAPI nuclear morphology
smiles,measurement,value
CCN1CCN(C(c2ccc(C(F)(F)F)cc2)c2ccc3cccnc3c2O)CC1 (stereo unspecified),outcome,inactive
